# Columns and labels:
# [1] = target: T1, Tyrosine-protein kinase ITK/TSK (Homo sapiens) (UniProt Q08881); conditions: at 1 µM;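 further: values are mean percent inhibition of ITK from the GSK PKIS screen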
# T1 sequence (whole entry): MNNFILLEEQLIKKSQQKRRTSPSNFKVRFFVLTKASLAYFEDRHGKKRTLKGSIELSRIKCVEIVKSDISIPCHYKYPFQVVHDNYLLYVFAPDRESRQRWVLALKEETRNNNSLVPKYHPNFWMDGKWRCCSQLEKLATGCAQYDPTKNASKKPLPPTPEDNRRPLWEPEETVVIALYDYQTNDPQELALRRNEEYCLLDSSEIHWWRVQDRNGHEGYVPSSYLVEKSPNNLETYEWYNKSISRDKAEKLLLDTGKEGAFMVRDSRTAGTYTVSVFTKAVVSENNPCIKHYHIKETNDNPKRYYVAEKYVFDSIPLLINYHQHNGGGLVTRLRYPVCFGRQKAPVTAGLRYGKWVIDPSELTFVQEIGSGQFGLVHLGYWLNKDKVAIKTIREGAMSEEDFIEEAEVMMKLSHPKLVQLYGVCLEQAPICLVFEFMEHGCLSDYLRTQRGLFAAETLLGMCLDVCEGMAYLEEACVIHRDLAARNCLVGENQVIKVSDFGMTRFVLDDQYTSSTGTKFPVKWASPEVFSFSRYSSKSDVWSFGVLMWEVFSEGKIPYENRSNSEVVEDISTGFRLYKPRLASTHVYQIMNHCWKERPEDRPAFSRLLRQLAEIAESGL
# [2] = target: Tyrosine-protein kinase JAK1 (Homo sapiens) (UniProt P23458); conditions: at 0.1 µM
# Tyrosine-protein kinase JAK1 (Homo sapiens), sequence (P23458 whole entry): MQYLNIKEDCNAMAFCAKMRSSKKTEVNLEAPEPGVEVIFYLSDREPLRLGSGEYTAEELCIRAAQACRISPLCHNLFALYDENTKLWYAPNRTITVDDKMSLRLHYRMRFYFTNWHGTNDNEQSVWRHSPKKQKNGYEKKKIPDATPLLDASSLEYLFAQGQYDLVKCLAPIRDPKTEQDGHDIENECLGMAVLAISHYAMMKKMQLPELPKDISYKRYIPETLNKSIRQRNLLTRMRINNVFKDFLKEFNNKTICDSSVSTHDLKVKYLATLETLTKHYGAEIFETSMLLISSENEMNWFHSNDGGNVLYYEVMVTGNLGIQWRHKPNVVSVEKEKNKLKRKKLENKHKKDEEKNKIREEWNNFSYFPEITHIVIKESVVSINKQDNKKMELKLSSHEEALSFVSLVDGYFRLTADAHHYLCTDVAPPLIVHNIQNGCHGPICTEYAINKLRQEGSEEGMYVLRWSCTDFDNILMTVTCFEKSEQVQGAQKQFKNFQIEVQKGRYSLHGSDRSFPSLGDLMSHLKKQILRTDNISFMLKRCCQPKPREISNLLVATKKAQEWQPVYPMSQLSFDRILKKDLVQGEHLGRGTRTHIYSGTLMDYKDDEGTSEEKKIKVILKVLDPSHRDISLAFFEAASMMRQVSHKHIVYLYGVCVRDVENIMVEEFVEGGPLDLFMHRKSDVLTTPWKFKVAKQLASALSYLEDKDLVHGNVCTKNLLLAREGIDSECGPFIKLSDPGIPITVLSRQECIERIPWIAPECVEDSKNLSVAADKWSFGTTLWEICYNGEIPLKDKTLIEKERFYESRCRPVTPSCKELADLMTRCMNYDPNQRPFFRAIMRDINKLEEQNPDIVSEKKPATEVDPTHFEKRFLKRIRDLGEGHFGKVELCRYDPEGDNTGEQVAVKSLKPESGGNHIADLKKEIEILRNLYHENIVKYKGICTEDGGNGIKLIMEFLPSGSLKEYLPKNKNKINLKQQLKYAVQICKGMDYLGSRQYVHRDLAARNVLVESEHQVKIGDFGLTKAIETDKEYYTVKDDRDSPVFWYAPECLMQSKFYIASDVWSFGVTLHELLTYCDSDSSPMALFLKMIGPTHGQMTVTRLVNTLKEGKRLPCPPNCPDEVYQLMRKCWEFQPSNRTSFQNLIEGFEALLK
# [3] = target: Tyrosine-protein kinase JAK1 (Homo sapiens) (UniProt P23458); conditions: at 1 µM
# [4] = target: Tyrosine-protein kinase JAK2 (Homo sapiens) (UniProt O60674); conditions: at 0.1 µM
# Tyrosine-protein kinase JAK2 (Homo sapiens), sequence (O60674 whole entry): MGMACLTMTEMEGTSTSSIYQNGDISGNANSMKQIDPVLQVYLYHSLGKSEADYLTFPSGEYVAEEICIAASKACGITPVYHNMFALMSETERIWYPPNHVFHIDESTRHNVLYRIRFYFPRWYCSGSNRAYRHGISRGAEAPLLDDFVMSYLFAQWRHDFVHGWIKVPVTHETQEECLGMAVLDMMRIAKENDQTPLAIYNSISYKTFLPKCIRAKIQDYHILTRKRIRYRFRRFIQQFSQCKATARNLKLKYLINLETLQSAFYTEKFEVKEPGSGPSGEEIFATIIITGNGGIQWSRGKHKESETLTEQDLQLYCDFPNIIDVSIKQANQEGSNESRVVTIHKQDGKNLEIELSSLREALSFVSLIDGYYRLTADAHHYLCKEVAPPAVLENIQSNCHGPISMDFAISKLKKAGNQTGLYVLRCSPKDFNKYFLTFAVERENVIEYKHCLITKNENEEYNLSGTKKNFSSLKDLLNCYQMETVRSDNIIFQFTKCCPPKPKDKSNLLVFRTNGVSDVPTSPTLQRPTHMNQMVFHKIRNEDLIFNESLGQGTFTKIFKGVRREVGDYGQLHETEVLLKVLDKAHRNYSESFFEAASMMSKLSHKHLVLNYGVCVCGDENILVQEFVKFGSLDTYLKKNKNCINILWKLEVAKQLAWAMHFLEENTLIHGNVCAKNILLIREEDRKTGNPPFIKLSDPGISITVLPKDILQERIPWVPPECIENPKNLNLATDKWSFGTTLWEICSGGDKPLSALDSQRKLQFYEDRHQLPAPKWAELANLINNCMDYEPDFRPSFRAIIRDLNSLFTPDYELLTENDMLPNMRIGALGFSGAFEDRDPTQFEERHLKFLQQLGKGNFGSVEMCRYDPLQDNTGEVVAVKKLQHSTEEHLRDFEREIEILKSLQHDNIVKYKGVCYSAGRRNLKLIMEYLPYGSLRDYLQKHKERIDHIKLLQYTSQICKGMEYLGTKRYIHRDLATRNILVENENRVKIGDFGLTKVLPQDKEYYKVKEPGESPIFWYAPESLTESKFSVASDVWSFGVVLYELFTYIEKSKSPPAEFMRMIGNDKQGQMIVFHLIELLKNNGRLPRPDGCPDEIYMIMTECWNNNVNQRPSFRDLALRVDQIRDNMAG
# [5] = target: Tyrosine-protein kinase JAK2 (Homo sapiens) (UniProt O60674); conditions: at 1 µM
# [6] = target: T2, Tyrosine-protein kinase JAK3 (Homo sapiens) (UniProt P52333); conditions: at 0.1 µM
# T2 sequence (whole entry): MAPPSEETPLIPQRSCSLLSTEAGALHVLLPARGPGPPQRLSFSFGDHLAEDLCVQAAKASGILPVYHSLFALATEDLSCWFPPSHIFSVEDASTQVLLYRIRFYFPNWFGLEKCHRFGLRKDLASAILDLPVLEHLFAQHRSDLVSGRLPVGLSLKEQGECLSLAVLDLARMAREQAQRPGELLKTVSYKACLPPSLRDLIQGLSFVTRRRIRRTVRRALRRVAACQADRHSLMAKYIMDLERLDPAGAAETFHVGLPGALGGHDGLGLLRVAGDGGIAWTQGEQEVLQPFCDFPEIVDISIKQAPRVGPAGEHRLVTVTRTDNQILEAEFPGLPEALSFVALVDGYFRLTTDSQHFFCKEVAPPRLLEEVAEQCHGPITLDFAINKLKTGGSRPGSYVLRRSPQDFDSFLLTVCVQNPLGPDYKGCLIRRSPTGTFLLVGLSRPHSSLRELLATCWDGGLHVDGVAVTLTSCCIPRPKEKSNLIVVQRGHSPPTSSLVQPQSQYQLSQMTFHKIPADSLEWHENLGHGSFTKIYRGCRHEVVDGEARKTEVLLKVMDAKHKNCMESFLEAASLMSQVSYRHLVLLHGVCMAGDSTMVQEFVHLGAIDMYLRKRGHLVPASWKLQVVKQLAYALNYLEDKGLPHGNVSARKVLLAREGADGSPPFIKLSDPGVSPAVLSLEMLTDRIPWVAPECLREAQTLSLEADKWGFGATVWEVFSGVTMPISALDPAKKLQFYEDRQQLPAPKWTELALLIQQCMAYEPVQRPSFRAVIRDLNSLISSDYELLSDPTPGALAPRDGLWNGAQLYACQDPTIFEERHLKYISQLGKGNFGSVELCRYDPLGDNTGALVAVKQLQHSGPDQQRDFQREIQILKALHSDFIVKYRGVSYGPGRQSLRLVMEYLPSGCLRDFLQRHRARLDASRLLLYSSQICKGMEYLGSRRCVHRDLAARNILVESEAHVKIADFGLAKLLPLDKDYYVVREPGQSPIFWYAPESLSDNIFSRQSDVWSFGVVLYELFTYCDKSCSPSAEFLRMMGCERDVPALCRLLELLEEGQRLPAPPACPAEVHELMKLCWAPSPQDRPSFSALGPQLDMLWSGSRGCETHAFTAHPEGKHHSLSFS
# [7] = target: T2, Tyrosine-protein kinase JAK3 (Homo sapiens); conditions: at 1 µM
# [8] = target: Vascular endothelial growth factor receptor 2 (Homo sapiens) (UniProt P35968); conditions: at 0.1 µM
# Vascular endothelial growth factor receptor 2 (Homo sapiens), sequence (P35968 whole entry): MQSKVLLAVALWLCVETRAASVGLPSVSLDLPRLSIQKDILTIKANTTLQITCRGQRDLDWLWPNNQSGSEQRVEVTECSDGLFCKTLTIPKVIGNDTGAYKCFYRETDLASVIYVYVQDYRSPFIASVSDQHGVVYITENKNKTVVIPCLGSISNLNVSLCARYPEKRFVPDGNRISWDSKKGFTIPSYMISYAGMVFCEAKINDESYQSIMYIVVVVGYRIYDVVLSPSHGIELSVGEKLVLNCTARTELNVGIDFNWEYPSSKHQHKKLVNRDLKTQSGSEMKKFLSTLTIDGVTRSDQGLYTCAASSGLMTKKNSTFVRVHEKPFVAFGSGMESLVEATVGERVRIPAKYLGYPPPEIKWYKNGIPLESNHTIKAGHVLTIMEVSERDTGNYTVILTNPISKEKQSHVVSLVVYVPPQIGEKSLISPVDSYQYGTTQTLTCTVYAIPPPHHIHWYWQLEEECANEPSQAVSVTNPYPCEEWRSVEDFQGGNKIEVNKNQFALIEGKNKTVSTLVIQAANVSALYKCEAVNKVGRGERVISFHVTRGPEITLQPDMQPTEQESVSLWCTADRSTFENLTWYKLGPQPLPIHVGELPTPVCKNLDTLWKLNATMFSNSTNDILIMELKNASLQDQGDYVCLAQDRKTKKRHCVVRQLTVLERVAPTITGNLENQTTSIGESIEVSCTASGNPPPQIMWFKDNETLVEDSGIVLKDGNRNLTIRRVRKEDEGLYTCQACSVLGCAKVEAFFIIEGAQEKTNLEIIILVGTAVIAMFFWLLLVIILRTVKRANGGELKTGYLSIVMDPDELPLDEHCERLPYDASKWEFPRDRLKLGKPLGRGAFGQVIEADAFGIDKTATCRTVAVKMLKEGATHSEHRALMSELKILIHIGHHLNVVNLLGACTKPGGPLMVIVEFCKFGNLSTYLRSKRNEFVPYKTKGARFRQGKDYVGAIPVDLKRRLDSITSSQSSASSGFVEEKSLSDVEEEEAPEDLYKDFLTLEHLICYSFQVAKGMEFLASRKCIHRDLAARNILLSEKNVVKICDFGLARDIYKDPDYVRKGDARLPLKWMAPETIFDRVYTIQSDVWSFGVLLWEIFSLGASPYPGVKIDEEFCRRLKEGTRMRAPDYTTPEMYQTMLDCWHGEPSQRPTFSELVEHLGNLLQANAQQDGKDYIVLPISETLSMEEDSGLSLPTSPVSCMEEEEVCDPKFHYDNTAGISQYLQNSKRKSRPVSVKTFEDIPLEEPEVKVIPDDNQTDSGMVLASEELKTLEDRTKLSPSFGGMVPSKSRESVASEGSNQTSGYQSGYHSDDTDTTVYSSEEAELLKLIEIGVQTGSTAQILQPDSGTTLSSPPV
# [9] = target: Vascular endothelial growth factor receptor 2 (Homo sapiens) (UniProt P35968); conditions: at 1 µM
# [10] = target: Mast/stem cell growth factor receptor Kit (Homo sapiens) (UniProt P10721); conditions: at 0.1 µM
# Mast/stem cell growth factor receptor Kit (Homo sapiens), sequence (P10721 whole entry): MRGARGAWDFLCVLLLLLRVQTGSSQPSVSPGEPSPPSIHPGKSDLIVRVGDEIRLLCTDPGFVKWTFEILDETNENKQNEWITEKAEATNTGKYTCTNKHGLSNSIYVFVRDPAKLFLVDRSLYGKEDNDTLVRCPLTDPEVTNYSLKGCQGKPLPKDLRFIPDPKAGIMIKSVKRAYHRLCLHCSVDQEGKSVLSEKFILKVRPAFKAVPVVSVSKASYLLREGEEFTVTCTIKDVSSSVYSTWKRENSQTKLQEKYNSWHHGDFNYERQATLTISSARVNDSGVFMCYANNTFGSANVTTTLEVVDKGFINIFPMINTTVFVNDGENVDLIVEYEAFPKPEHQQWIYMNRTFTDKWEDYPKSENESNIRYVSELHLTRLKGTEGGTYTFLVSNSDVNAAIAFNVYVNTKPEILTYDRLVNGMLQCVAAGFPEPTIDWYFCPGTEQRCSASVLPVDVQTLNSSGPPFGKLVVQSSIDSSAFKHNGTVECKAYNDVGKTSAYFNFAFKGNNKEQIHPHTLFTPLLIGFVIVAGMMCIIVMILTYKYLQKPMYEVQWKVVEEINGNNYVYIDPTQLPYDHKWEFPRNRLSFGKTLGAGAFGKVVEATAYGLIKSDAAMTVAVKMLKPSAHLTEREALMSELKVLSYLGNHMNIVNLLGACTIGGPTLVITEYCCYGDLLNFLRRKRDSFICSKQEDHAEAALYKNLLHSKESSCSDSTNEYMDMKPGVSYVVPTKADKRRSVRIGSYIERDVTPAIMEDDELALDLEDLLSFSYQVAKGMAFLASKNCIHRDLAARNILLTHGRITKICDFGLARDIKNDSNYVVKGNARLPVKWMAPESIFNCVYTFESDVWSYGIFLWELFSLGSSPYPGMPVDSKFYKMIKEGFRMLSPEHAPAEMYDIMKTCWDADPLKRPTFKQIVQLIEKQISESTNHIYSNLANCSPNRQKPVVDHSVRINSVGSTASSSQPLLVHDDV
# [11] = target: Mast/stem cell growth factor receptor Kit (Homo sapiens) (UniProt P10721); conditions: at 1 µM
# [12] = tested on: Mast/stem cell growth factor receptor Kit (Homo sapiens), P10721 [D816V]; conditions: at 0.1 µM
# Mast/stem cell growth factor receptor Kit (Homo sapiens), P10721 [D816V], sequence (P10721 whole entry D816V): as the sequence (P10721 whole entry) above, with D816V counted along it
# [13] = tested on: Mast/stem cell growth factor receptor Kit (Homo sapiens), P10721 [D816V]; conditions: at 1 µM
# [14] = tested on: Mast/stem cell growth factor receptor Kit (Homo sapiens), P10721 [T670I]; conditions: at 0.1 µM
# Mast/stem cell growth factor receptor Kit (Homo sapiens), P10721 [T670I], sequence (P10721 whole entry T670I): as the sequence (P10721 whole entry) above, with T670I counted along it
# [15] = tested on: Mast/stem cell growth factor receptor Kit (Homo sapiens), P10721 [T670I]; conditions: at 1 µM
# [16] = tested on: Mast/stem cell growth factor receptor Kit (Homo sapiens), P10721 [V560G]; conditions: at 0.1 µM
# Mast/stem cell growth factor receptor Kit (Homo sapiens), P10721 [V560G], sequence (P10721 whole entry V560G): as the sequence (P10721 whole entry) above, with V560G counted along it
# [17] = tested on: Mast/stem cell growth factor receptor Kit (Homo sapiens), P10721 [V560G]; conditions: at 1 µM
# [18] = target: Tyrosine-protein kinase Lck (Homo sapiens) (UniProt P06239); conditions: at 0.1 µM
# [19] = target: Tyrosine-protein kinase Lck (Homo sapiens) (UniProt P06239); conditions: at 1 µM
# [20] = target: Leukocyte tyrosine kinase receptor (Homo sapiens) (UniProt P29376); conditions: at 0.1 µM
structure (smiles),measurement,setting,value
NC(=O)c1cc(-c2ccc(F)cc2)cc(-c2ccncc2)c1N,inhibition,[1],-0.8%
same,inhibition,[2],3.49%
same,inhibition,[3],12.2%
same,inhibition,[4],1.44%
same,inhibition,[5],1.06%
same,inhibition,[6],-0.87%
same,inhibition,[7],-2.1%
same,inhibition,[8],6%
same,inhibition,[9],6.66%
same,inhibition,[10],11.9%
same,inhibition,[11],46.7%
same,inhibition,[12],2.24%
same,inhibition,[13],4.8%
same,inhibition,[14],4.07%
same,inhibition,[15],8.15%
same,inhibition,[16],-2.86%
same,inhibition,[17],1.74%
same,inhibition,[18],2.03%
same,inhibition,[19],7.42%
same,inhibition,[20],3.88%
CS(=O)(=O)CCNCc1ccc(-c2ccc3ncnc(Nc4ccc(OCc5ccccc5)c(Br)c4)c3c2)o1,inhibition,[1],-2.69%
same,inhibition,[2],3.52%
same,inhibition,[3],3.08%
same,inhibition,[4],1.19%
same,inhibition,[5],-1.02%
same,inhibition,[6],-5.54%
same,inhibition,[7],-5.98%
same,inhibition,[8],10.1%
same,inhibition,[9],11.1%
same,inhibition,[10],3.38%
same,inhibition,[11],3.91%
same,inhibition,[12],4.87%
same,inhibition,[13],2.18%
same,inhibition,[14],2.66%
same,inhibition,[15],1.79%
same,inhibition,[16],-3.28%
same,inhibition,[17],-1.19%
same,inhibition,[18],0.4%
same,inhibition,[19],4.79%
same,inhibition,[20],2.96%
Fc1ccc(-c2c(-c3ccncc3)nc3n2CCS3)cc1,inhibition,[1],-2.17%
same,inhibition,[2],1.7%
same,inhibition,[3],10.2%
same,inhibition,[4],0.77%
same,inhibition,[5],4.51%
same,inhibition,[6],-3.51%
same,inhibition,[7],2.02%
same,inhibition,[8],5.2%
same,inhibition,[9],9.29%
same,inhibition,[10],3.82%
same,inhibition,[11],9.55%
same,inhibition,[12],0.48%
same,inhibition,[13],4.72%
same,inhibition,[14],2.05%
same,inhibition,[15],3.53%
same,inhibition,[16],-2.29%
same,inhibition,[17],-3.6%
same,inhibition,[18],-3.58%
same,inhibition,[19],-1.31%
same,inhibition,[20],3.49%
COc1cc2ncn(-c3cc(OCc4cccs4)c(C(N)=O)s3)c2cc1OC,inhibition,[1],2.34%
same,inhibition,[2],9.11%
same,inhibition,[3],19.9%
same,inhibition,[4],1.45%
same,inhibition,[5],1.19%
same,inhibition,[6],-2.77%
same,inhibition,[7],-0.29%
same,inhibition,[8],14.1%
same,inhibition,[9],50.5%
same,inhibition,[10],1.96%
same,inhibition,[11],11.7%
same,inhibition,[12],-0.06%
same,inhibition,[13],3.94%
same,inhibition,[14],1.45%
same,inhibition,[15],7.04%
same,inhibition,[16],1.25%
same,inhibition,[17],4.05%
same,inhibition,[18],-0.61%
same,inhibition,[19],13.8%
same,inhibition,[20],1.76%
O=C(Nc1n[nH]c2nc(-c3ccc(O)cc3)c(Br)cc12)C1CC1,inhibition,[1],3.5%
same,inhibition,[2],15.5%
same,inhibition,[3],55%
same,inhibition,[4],3.57%
same,inhibition,[5],28.4%
same,inhibition,[6],11.9%
same,inhibition,[7],62.2%
same,inhibition,[8],36.2%
same,inhibition,[9],71.6%
same,inhibition,[10],17.5%
same,inhibition,[11],63.1%
same,inhibition,[12],9.03%
same,inhibition,[13],10.1%
same,inhibition,[14],3.13%
same,inhibition,[15],4.94%
same,inhibition,[16],2.07%
same,inhibition,[17],10.8%
same,inhibition,[18],6.75%
same,inhibition,[19],22.2%
same,inhibition,[20],62.8%
CCS(=O)(=O)c1ccc(OC)c(Nc2ncc(-c3cccc(-c4ccccc4F)c3)o2)c1,inhibition,[1],2.37%
same,inhibition,[2],-2.17%
same,inhibition,[3],1.93%
same,inhibition,[4],0.19%
same,inhibition,[5],2.27%
same,inhibition,[6],1.2%
same,inhibition,[7],13.9%
same,inhibition,[8],66.9%
same,inhibition,[9],89.5%
same,inhibition,[10],53.7%
same,inhibition,[11],90.9%
same,inhibition,[12],-0.16%
same,inhibition,[13],6.62%
same,inhibition,[14],2.77%
same,inhibition,[15],19.6%
same,inhibition,[16],4.79%
same,inhibition,[17],19.7%
same,inhibition,[18],9.89%
same,inhibition,[19],55.8%
same,inhibition,[20],1.34%
O=C(Nc1n[nH]c2cc(-c3ccccc3)ccc12)C1CC1,inhibition,[1],2.12%
same,inhibition,[2],2.85%
same,inhibition,[3],7.69%
same,inhibition,[4],2.26%
same,inhibition,[5],0.77%
same,inhibition,[6],-1.69%
same,inhibition,[7],0.16%
same,inhibition,[8],4.79%
same,inhibition,[9],12.6%
same,inhibition,[10],3.52%
same,inhibition,[11],7.38%
same,inhibition,[12],3.94%
same,inhibition,[13],8.12%
same,inhibition,[14],4.34%
same,inhibition,[15],4.01%
same,inhibition,[16],1.4%
same,inhibition,[17],3.87%
same,inhibition,[18],2.21%
same,inhibition,[19],6.66%
same,inhibition,[20],3.88%

# Reference: ChEMBL document CHEMBL1961873, “Compounds: GSK PKIS; Assays: Nanosyn kinase panel” (2012)
